Source: PubChem BioAssay (NCATS)
Unmarked numbers belong to inactive results. Inconclusive results are not listed. Entries that show only a call come without a potency. Active and inactive are the calls of the source. Unless noted, no rule for the calls is given here.

Assays:
[1] = target: Androgen receptor (Homo sapiens) (UniProt P10275); assay: qHTS assay for small molecule agonists of androgen receptor signaling (AID 588515; active = well fitted curve in the direction sought with a large enough effect in the signal ratio, with a control signal flat; the % refers to the signal ratio); settings: AR-UAS-bla HEK293, beta-lactamase ratio, agonist 16 h; active compounds read high
Summary of the method: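 Stimulation of an AR-responsive β-lactamase reporter in GripTite HEK293 cells was measured after 16 h compound exposure at 37 °C, via CCF4 fluorescence after 2 h RT. EC50 from Hill fits, normalized to R1881 at 30 nM.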

[2] = target: Peroxisome proliferator-activated receptor delta (Homo sapiens) (UniProt Q03181); assay: qHTS assay for small molecule antagonists of peroxisome proliferator-activated receptor delta signaling (AID 588535; active = well fitted inhibition curve with a large enough effect in the signal ratio, with a control signal flat, not every such curve was filed as active; the % refers to the signal ratio); settings: HEK293T PPARd-UAS-bla, beta-lactamase FRET ratio, 18 h; series mostly up to 76.7 µM
Summary of the method: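 Titrations were run on PPAR-delta-UAS-bla HEK293T cells in charcoal/dextran-stripped serum, incubated 18 h at 37 C. CCF4 fluorescence (460/530 nm) after 2 h RT; Hill equation yields IC50 and maximal response.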

[3] = qHTS assay for small molecule activators of the nuclear factor-kappa B (NF-kB) signaling pathway (AID 651749; active = well fitted activation curve with a large enough effect in the signal ratio; the % refers to the signal ratio); settings: NF-kB-bla ME-180 cells, beta-lactamase FRET ratio, 16 h; activation: active compounds read high
Summary of the method: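 Activation measured after 16 hr compound treatment at 37C, 5% CO2, of 2,000 ME-180 cells/well stably expressing an NF-kB response element–driven beta-lactamase reporter, via FRET-disruption fluorescence.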

[4] = target: Bile acid receptor (Homo sapiens) (UniProt Q96RI1); assay: qHTS assay for small molecule antagonists of farnesoid X receptor signaling (AID 588526; calls by dose curve); settings: HEK293T FXR-UAS-bla, beta-lactamase ratio, antagonist mode; series mostly up to 76.7 µM
Summary of the method: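 Beta-lactamase reporter antagonist mode: HEK293T FXR-UAS-bla cells, titrated compound, CDCA stimulation, 16 h 37 C, CCF4 dye 2 h RT. Data normalized to CDCA 50 uM and DMSO; Hill-fit IC50.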

[5] = target: Glucocorticoid receptor (Homo sapiens) (UniProt P04150); assay: qHTS assay for small molecule agonists of glucocorticoid receptor signaling (AID 588532; active = well fitted curve in the direction sought with a large enough effect in the signal ratio, with a control signal flat; the % refers to the signal ratio); settings: HeLa MMTV-bla, beta-lactamase ratio, agonist, 18 h; activation: active compounds read high, percent of dexamethasone control, DMSO zero
Summary of the method: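 Using MMTV-bla HeLa cells in medium with 1% stripped FBS and 25 mM HEPES, compounds were titrated and incubated overnight-length (18 h). Beta-lactamase cleavage of CCF4 was quantified by dual-emission fluorescence.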

[6] = target: Peroxisome proliferator-activated receptor gamma (Homo sapiens) (UniProt P37231); assay: qHTS assay for small molecule antagonists of peroxisome proliferator-activated receptor gamma signaling (AID 588537; active = well fitted inhibition curve with a large enough effect in the signal ratio, with a control signal flat, not every such curve was filed as active; the % refers to the signal ratio;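 also: reporter cells co-stimulated with 50 nM rosiglitazone agonist during compound treatment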); settings: HEK293 PPARg-UAS-bla, beta-lactamase ratio, antagonist mode; series mostly up to 76.8 µM
Summary of the method: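 Antagonist-mode β-lactamase reporter screen run as a titration series. HEK293 PPARγ-UAS-bla cells are stimulated with rosiglitazone (50 nM final) for 16 h, then CCF4 is read at 460/530 nm. Data are scaled between DMSO and rosiglitazone and fitted to the Hill equation.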

[7] = qHTS assay for small molecule agonists of the antioxidant response element (ARE) signaling pathway (AID 651741; active = well fitted activation curve with a large enough effect in the signal ratio; the % refers to the signal ratio; also: potency is read from the fitted curve at half-maximal effect); settings: HepG2 ARE-bla reporter, beta-lactamase FRET ratio, 16 h; series mostly up to 96 µM
Summary of the method: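 Beta-lactamase reporter under ARE control in HepG2 cells, 2,000 per well, was induced by 16 h compound treatment at 37 C. Read-out was fluorescence from LiveBLAzer B/G FRET substrate after 2 h at room temperature.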

[8] = qHTS assay for small molecule activators of the human pregnane X receptor (PXR) signaling pathway (AID 720659); settings: DPX-2 HepG2 CYP3A4-luciferase, 24 h; series mostly up to 92.3 µM
[9] = target: Peroxisome proliferator-activated receptor gamma (Homo sapiens) (UniProt P37231); assay: qHTS assay for small molecule agonists of peroxisome proliferator-activated receptor gamma signaling (AID 588536; active = well fitted curve in the direction sought with a large enough effect in the signal ratio, with a control signal flat, not every such curve was filed as active; the % refers to the signal ratio); settings: HEK293 PPARg-UAS-bla, beta-lactamase ratio, 16 h; series mostly up to 76.7 µM
Summary of the method: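 This is an agonist-mode beta-lactamase reporter assay in HEK293 PPAR-gamma-UAS-bla cells with 1% charcoal/dextran FBS. Compound titrations ran 16 h at 37 C before CCF4 detection. EC50 and efficacy are Hill fits scaled to 2 uM rosiglitazone (100%) and DMSO basal.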

Chain of Glucocorticoid receptor (Homo sapiens) (P04150 whole entry, looked up): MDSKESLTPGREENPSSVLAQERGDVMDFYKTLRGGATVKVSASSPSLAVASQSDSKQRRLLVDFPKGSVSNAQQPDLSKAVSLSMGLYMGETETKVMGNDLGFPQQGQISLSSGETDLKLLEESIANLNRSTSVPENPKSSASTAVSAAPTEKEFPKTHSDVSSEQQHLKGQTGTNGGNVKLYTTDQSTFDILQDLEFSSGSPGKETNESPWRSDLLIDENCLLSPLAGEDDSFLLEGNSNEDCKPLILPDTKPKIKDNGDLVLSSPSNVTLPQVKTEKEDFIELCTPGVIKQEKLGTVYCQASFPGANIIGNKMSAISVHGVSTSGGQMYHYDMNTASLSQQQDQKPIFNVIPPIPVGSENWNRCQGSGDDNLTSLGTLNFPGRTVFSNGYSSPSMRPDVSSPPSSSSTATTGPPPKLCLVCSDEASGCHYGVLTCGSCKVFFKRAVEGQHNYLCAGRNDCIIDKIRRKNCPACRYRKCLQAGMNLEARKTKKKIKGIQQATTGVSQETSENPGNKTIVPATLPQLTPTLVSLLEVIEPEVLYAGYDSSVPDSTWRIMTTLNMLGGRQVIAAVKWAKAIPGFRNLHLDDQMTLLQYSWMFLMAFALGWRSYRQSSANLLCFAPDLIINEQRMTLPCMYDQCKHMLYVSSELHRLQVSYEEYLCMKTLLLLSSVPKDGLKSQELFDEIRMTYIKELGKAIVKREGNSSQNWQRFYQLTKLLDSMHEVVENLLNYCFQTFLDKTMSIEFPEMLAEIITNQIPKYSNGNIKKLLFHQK
Chain of Peroxisome proliferator-activated receptor gamma (Homo sapiens) (P37231 whole entry, looked up): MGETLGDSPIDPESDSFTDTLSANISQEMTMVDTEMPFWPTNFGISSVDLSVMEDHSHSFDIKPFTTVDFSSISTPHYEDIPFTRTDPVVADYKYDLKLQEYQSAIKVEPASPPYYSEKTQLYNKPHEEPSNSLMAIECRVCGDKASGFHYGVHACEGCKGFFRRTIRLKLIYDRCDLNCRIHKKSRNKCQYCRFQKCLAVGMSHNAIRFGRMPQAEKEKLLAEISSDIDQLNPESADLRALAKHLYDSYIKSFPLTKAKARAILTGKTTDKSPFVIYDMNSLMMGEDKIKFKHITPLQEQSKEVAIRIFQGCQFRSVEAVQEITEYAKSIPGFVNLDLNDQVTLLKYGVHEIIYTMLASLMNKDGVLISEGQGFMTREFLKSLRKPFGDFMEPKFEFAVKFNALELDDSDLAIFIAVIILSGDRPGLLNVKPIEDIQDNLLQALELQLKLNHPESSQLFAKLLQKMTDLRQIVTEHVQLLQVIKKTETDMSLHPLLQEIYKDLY
Chain of Peroxisome proliferator-activated receptor delta (Homo sapiens) (Q03181 whole entry, looked up): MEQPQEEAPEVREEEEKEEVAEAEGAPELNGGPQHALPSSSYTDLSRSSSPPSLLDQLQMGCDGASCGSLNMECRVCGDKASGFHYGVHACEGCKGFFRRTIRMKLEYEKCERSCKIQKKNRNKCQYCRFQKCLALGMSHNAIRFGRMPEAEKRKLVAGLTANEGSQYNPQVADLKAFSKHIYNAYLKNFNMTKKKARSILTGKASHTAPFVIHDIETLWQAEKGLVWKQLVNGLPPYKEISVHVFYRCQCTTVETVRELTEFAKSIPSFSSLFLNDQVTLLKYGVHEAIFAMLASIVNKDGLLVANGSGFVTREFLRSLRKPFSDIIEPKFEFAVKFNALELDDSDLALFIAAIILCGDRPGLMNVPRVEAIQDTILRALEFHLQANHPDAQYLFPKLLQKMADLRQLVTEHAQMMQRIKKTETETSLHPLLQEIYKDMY
Chain of Androgen receptor (Homo sapiens) (P10275 whole entry, looked up): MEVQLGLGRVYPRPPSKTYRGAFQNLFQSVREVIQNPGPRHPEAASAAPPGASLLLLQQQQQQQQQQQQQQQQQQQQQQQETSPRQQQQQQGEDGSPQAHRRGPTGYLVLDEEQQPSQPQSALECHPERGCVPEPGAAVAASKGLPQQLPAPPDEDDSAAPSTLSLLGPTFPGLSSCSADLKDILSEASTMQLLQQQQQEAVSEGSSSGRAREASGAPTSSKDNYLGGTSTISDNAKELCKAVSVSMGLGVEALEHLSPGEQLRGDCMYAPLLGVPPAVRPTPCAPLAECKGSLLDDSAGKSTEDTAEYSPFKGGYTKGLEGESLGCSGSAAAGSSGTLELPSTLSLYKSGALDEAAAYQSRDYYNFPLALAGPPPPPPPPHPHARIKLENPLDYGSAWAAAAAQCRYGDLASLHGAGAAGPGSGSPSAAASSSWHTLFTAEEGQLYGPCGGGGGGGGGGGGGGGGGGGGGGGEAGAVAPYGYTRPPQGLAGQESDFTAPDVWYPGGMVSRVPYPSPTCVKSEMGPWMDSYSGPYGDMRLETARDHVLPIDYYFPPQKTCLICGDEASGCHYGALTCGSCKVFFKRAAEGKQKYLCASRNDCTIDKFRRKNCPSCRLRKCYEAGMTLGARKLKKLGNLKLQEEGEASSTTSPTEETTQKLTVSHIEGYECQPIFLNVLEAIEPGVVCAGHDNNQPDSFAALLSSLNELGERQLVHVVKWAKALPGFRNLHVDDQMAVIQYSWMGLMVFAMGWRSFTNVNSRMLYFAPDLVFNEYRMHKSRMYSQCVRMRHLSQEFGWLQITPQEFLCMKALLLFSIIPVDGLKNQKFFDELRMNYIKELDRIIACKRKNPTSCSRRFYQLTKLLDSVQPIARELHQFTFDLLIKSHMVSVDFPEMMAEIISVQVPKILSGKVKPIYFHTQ
Chain of Bile acid receptor (Homo sapiens) (Q96RI1 whole entry, looked up): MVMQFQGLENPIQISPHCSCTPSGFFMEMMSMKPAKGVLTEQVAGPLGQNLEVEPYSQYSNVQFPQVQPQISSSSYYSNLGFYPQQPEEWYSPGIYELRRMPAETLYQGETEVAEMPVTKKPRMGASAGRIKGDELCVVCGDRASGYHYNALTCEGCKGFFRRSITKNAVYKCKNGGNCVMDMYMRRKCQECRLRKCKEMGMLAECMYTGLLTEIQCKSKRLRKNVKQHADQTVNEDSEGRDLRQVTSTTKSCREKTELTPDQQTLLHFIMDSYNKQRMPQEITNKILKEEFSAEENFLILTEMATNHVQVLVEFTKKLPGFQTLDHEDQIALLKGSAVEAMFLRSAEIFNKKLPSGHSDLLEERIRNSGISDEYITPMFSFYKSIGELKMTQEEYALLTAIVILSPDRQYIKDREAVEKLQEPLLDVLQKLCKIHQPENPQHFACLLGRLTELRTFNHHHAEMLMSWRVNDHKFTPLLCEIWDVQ

| Compound | activation [1] [%] | Potency [2] | activation [3] [%] | Potency [4] | activation [5] [%] | Potency [6] | Potency [7] | outcome [8] | Potency [9] |
| --- | --- | --- | --- | --- | --- | --- | --- | --- | --- |
| CCCCC(O)(Cn1cncn1)c1ccc(Cl)cc1Cl (stereo not drawn) | -10.4 | inactive | 0.388 |  |  |  |  |  |  |
| CCC[CH2][Sn]([CH2]CCC)([CH2]CCC)[CH2]CCC |  | inactive |  | inactive | -2.61 | inactive | inactive | inactive |  |
| COC(C)(C)CCC[C@H](C)C/C=C/C(C)=C/C(=O)OC(C)C | -8.45 |  | 0.706 |  |  |  | 68.6 µM (active) |  |  |
| CC(O)CN(CC(C)O)CC(C)O (stereo not drawn) |  | inactive |  | inactive | 4.4 |  | 54.5 µM (active) | inactive |  |
| O=CNC(N1CCN(C(NC=O)C(Cl)(Cl)Cl)CC1)C(Cl)(Cl)Cl (stereo not drawn) | 14.6 | inactive | -2.29 |  | -2.65 | inactive |  |  | inactive |
